{"source": "PubChem BioAssay (EPA / NIEHS)", "note": "Activity calls are given as the source filed them. Rule for the calls: active = hit-call score of the fitted dose curve at least 0.9, where 1 is the maximum; inactive = score below 0.9.", "data": [{"read-out": "Interleukin-6 (IL6), IL6 (gene 3569)", "assay": "BSK_CASM3C_IL6: BioMAP Diversity Plus: CASM3C Assay for Interleukin-6 (IL6) Biomarker Activity for (AID 2283040)", "conditions": "primary human coronary artery smooth muscle cells; actives raise or lower the signal", "values": [{"smiles": "CCC(C)(CC)c1cc(NC(=O)c2c(OC)cccc2OC)on1", "outcome": "inactive"}, {"smiles": "Nn1cnnc1", "outcome": "inactive"}, {"smiles": "CCCCCCCCOC(=O)c1ccccc1C(=O)OCCCCCCCC", "outcome": "inactive"}, {"smiles": "Clc1ccc(Cl)cc1", "outcome": "inactive"}, {"smiles": "Cc1ccccc1O", "outcome": "inactive"}, {"smiles": "Cc1cc(-c2ccc(N)c(C)c2)ccc1N", "outcome": "inactive"}, {"smiles": "CC#Cc1cc(C)nc(Nc2ccccc2)n1", "outcome": "inactive"}, {"smiles": "CO/C=C(/C(=O)OC)c1ccccc1COc1cccc(C(F)(F)F)n1", "AC50": "5.93 µM (active)"}, {"smiles": "ClC1=C(Cl)[C@]2(Cl)[C@@H]3[C@@H](Cl)[C@H]4O[C@H]4[C@@H]3C1(Cl)C2(Cl)Cl", "outcome": "inactive"}, {"smiles": "C=CC(=O)NCNC(=O)C=C", "outcome": "inactive"}, {"smiles": "CCCCCCCCCc1ccc(O)cc1", "AC50": "27.8 µM (active)"}, {"smiles": "N#Cc1ccc(N(CC(N)=O)CC(F)(F)F)cc1C(F)(F)F", "outcome": "inactive"}, {"smiles": "CCC(C)(c1ccc(O)cc1)c1ccc(O)cc1", "outcome": "inactive"}, {"smiles": "O=C(N[C@H]1CN2CCC1CC2)c1cc2ccoc2cn1", "outcome": "inactive"}, {"smiles": "ClC1=C(Cl)[C@]2(Cl)[C@@H]3[C@@H]4C[C@@H]([C@H]5O[C@@H]45)[C@@H]3[C@@]1(Cl)C2(Cl)Cl", "outcome": "inactive"}, {"smiles": "O=C(NC(=O)c1cc(F)c(F)cc1Cl)Nc1cc(F)ccc1N1CCC(C(=O)O)CC1", "outcome": "inactive"}, {"smiles": "O=S(=O)(O)C(F)(F)C(F)(F)C(F)(F)C(F)(F)C(F)(F)C(F)(F)F", "outcome": "inactive"}, {"smiles": "C1CC2OC2CC1C1CO1", "note": "(configuration not stated)", "outcome": "inactive"}, {"smiles": "ClC1=C(Cl)[C@]2(Cl)[C@@H]3[C@H]4C[C@H]([C@@H]5O[C@H]45)[C@@H]3[C@@]1(Cl)C2(Cl)Cl", "outcome": "inactive"}, {"smiles": "C[C@]12CCC(=O)C=C1CC[C@@H]1[C@@H]2CC[C@]2(C)C(=O)CC[C@@H]12", "outcome": "inactive"}, {"smiles": "CCC(C)c1cc([N+](=O)[O-])cc([N+](=O)[O-])c1O", "note": "(configuration not stated)", "outcome": "inactive"}, {"smiles": "Clc1ccc(C(Cl)(Cl)Cl)cc1", "outcome": "inactive"}, {"smiles": "Oc1ccc(Cl)cc1Cl", "outcome": "inactive"}, {"smiles": "C[C@]12CCC(=O)C=C1CC[C@@H]1[C@@H]2CC[C@@]2(C)[C@H]1CC[C@]2(C)O", "outcome": "inactive"}, {"smiles": "CC(C)C(=O)OCC(C)(C)C(OC(=O)C(C)C)C(C)C", "note": "(configuration not stated)", "outcome": "inactive"}, {"smiles": "O=NN(c1ccccc1)c1ccccc1", "outcome": "inactive"}, {"smiles": "Oc1ccc(C(c2ccc(O)cc2)(C(F)(F)F)C(F)(F)F)cc1", "outcome": "inactive"}, {"smiles": "CCCCCCOC(=O)c1ccccc1C(=O)OCCCCCC", "outcome": "inactive"}, {"smiles": "Sc1ccccc1", "outcome": "inactive"}, {"smiles": "Clc1ccc(C(c2ccccc2Cl)C(Cl)(Cl)Cl)cc1", "note": "(configuration not stated)", "outcome": "inactive"}, {"smiles": "c1cc2ccc3cccc4ccc(c1)c2c34", "outcome": "inactive"}, {"smiles": "CCCN(CCC)N=O", "outcome": "inactive"}]}]}
